# Several values for one entry are separate records, joined by “and”; a condition that tells them apart may be missing. Equal values may be shown once. Where a structure was tested more than once in an assay, its records may differ in their call. Activity calls are given as the source filed them. How the source made its calls: active means hit-call score of the fitted dose curve at least 0.9, where 1 is the maximum; inactive means score below 0.9.
# Experiment: ATG_NRF2_ARE_CIS: Attagene CIS-FACTORIAL HepG2 Assay for human Nuclear Factor Erythroid 2 Related Factor 2 (NFR2) response to Antioxidant Response Elements (ARE) (AID 2282992)
# Details: HepG2 Attagene ARE/NRF2 reporter, transcription factor activity; actives raise or lower the signal
# Protocol: ATG_CIS is a cell-based, multiplexed-readout assay that uses HepG2, a human liver cell line, with measurements taken at 24 hours after chemical dosing in a 24-well plate.ATG_NRF2_ARE_CIS is one of 52 assay component(s) measured or calculated from the ATG_CIS assay. It is designed to make measurements of mRNA induction, a form of inducible reporter, as detected with fluorescence intensity signals by Reverse transcription polymerase chain reaction (RT-PCR) and Capillary electrophoresis technology.Data from the assay component ATG_NRF2_ARE_CIS was analyzed into 1 assay endpoint. This assay endpoint, ATG_NRF2_ARE_CIS, was analyzed with bidirectional fitting relative to DMSO as the negative control and baseline of activity. Using a type of inducible reporter, measures of mRNA for gain or loss-of-signal activity can be used to understand the reporter gene at the transcription factor-level as they relate to the gene NFE2L2. Furthermore, this assay endpoint can be referred to as a primary readout, because this assay has produced multiple assay endpoints where this one serves a reporter gene function. To generalize the intended target to other relatable targets, this assay endpoint is annotated to the dna binding intended target family, where the subfamily is basic leucine zipper.
# Human liver HepG2 cells are transiently transfected with multiple reporter transcription units (MRTUs) in 6-well plates using FuGene 6 reagent (Roche; 3 ml FuGene/1 mg DNA). The MRTU constructs are regulated by a cis-regulating element (promoter). […] A major difference between the CIS and TRANS system is that in CIS activities of endogenous TFs are measured, whereas the TRANS assay evaluates changes in activities of exogenous, chimeric NR-Gal4 proteins. […] At the end of 24 hour incubation, total RNA was isolated using TriZol reagent (Invitrogen). The isolated RNA is then reverse-transcribed using oligo(dT) primer and Mo-MLV reverse transcriptase (Invitrogen) with DNAse I (Ambion) treatment for 30 min. The one-tenth of the produced cDNA was amplified by PCR using Taq DNA polymerase (Invitrogen) and two reporter sequence-specific primers. The PCR products were fluorescently labeled by primer extension with 6-arboxyfluorescein (6-FAM) 5'-labeled reporter sequence-specific primer (2 min at 95 C, 20 s at 68 C and 10 min at 72 C) and these products were digested with 5U of HpaI (New England Biolabs) for 2h at 37 C. The fragments were purified using Qiaquick PCR columns (Qiagen), analyzed on an ABI 3130xL genetic analyzer (Applied Biosystems) with peak positions identified by using a set of X-rhodamine (ROX)-labeled MapMarker1000 molecular weight standards (BioVentures). The raw capillary electrophoresis data was processed using Attagraph software (Attagene).
Compound,outcome,AC50
c1ccc2ncccc2c1,inactive,
Cc1nccn1-c1ccc(Sc2cccc(C3(C(N)=O)CCOCC3)c2)cc1,,0.858 µM (active)
CCCCCCCCCCCCCCCCOS(=O)(=O)O,,27.3 µM (active)
CCCOc1ccc(S(=O)(=O)N2CCN(CC)CC2)cc1-c1nc2c(CC)n(Cc3ccccn3)nc2c(=O)[nH]1,,43 µM (active)
O=C(O)c1ccc2c(c1)nc(C(=O)NC1CCN(C3CC3)CC1)n2Cc1cc(-c2ccc(Cl)s2)on1,inactive,
OC[C@H]1O[C@@](CO)(O[C@H]2O[C@H](CO)[C@@H](O)[C@H](O)[C@H]2O)[C@@H](O)[C@@H]1O,,58.6 µM (active)
OCc1c[nH]c2ccccc12,,26.6 µM (active) [middle of 5 runs]
FC(F)(F)COC(OCC(F)(F)F)OCC(F)(F)F,inactive,
OCC(CO)(CO)CO,inactive,141 µM (active)
CCCCCCCC/C=C\CCCCCCCC(=O)OC[C@@H](O)[C@H]1OC[C@H](O)[C@H]1O,inactive,
COCc1nnc(-c2ccc[n+]([O-])c2)n1-c1c(Cl)c(Cl)cc2[nH]c(=O)c(=O)[nH]c12,inactive,
OCCC(F)(F)C(F)(F)C(F)(F)C(F)(F)F,inactive,
O=C(Cl)C(F)(F)C(F)(F)C(F)(F)C(=O)Cl,inactive,
CCCCCCCCN(C)C,inactive,
CCOc1ccc2[nH]cc(C(=O)NCc3ccccc3)c(=O)c2n1,,9.32 µM (active)
NC(=O)NN=Cc1ccc([N+](=O)[O-])o1,,27.8 µM (active)
Cn1c(=O)c2[nH]cnc2n(C)c1=O,inactive,
CCCCN1C(=O)[C@@H]([C@H](O)C2CCCCC2)NC(=O)C12CCN(Cc1ccc(Oc3ccc(C(=O)O)cc3)cc1)CC2,inactive,
COc1cc(C(C)C)c2c(c1)S(=O)(=O)N(COc1cc(=O)n3cccc(OCCN4CCCCC4)c3n1)C2=O,,1.29 µM (active)

Compound,outcome,AC50
O=C(O)CO,inactive,
OC(O)(C(F)C(O)(O)C(F)(F)F)C(F)(F)F,inactive,39.4 µM (active)
O=C(N[C@H](CO)[C@H](O)c1ccc([N+](=O)[O-])cc1)C(Cl)Cl,inactive,
CC(C)C(=O)Nc1ccc([N+](=O)[O-])c(C(F)(F)F)c1,,25.3 µM (active)
c1ccc2c(c1)-c1cccc3c1c-2cc1ccccc13,,204 nM (active) and 29.8 µM (active)
CCCCCOC(C)=O,inactive,
CCc1ccc(O)c(C(C)(C)C)c1,,27.7 µM (active)
CCc1cccc(CC)c1N,inactive,
O=S(=O)(O)c1ccc(N=Nc2c(O)ccc3cc(S(=O)(=O)O)ccc23)cc1,inactive,
CCCCC(CC)C(=O)OCCOCCOCCOC(=O)C(CC)CCCC (stereo not given),inactive,
C=CCc1cc(S(=O)(=O)c2ccc(O)c(CC=C)c2)ccc1O,,7.04 µM (active)
NC(=O)N(O)[C@@H]1COc2cc(OCc3ccccc3)ccc21,inactive,
CCCCCCCCCCCCCCO,inactive,
O=C(NO)C1(NS(=O)(=O)c2ccc(Oc3ccc(F)cc3)cc2)CCOCC1,,33 µM (active)
CNC(C)=O,inactive,
Cc1cccc(O)c1C,inactive,
O=S(=O)(O)CCC(F)(F)C(F)(F)C(F)(F)C(F)(F)C(F)(F)C(F)(F)F,inactive,
c1ccc(C(O[C@@H]2CCCN(CCc3ccc4c(c3)OCO4)C2)c2ccccc2)cc1,,33 µM (active)
Cc1ncc([C@@H](CCCCCCc2ccc3c(n2)NCCC3)CC(=O)O)cn1,inactive,

# Reference: PubChem BioAssay (EPA / NIEHS)
